According to PubChem BioAssay AID602240 (Southern Research Specialized Biocontainment Screening …, 2012):
Unmarked numbers belong to inactive results. How the calls were made is not given here.

experiment: Vero 76 cell cytotoxicity, dose response, cytotoxicity control, set 2 (AID 602240); settings: Vero 76 cells viability, cytotoxicity counter-screen for VEEV; series mostly up to 50 µM; viability: at the top concentration

Structure (SMILES) | viability
O=C(Oc1ccc2ccccc2c1Br)N1CCCCCC1 | 80.8%
O=c1c2cc([N+](=O)[O-])ccc2nc(CN2CCN(c3ccccc3)CC2)n1-c1ccccc1F | 71.8%
O=c1nc(Nc2ccc(OCc3ccccc3)cc2)sc2ncccc12 | 80.5%
Clc1ccc2nnnc(-c3ccccc3)c2c1 | 127%
CCN1CCN(Cc2nc3ccc([N+](=O)[O-])cc3c(=O)n2-c2ccccc2F)CC1 | 73.1%
